Screens deposited in PubChem BioAssay by National Center for Advancing Translational Sciences (NCATS).
p53null 32C tox: selectivity test: cytotoxicity in p53 null cells, permissive temperature. AID 903. H1299-neo p53 null cells, ATP luminescence, 24 h, 32C. Potency, µM (series often up to 46.1 µM), for inactives: at the top dose activity change, negative = cytotoxicity, hits mostly cytotoxic. 55,000 compounds, 0.62% hits;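 note: potency is the fitted concentration of half-maximal effect; 0% = DMSO only and -100% = full killing by 100 µM tamoxifen; nearly all actives have a fitted effect of over 55% in size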
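ATP-content luminescence in p53-null H1299-neo cells after 24 h compound exposure (up to 46 uM) at 32C permissive temperature; 0% and 100% killing set by DMSO and 100 uM tamoxifen; Hill-equation AC50.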
p53null 39C kill: kills p53 null cells at the nonpermissive temperature. H1299 p53-null (neo) cells, 39C, ATPlite viability, 24 h. Potency, µM (highest dose often 46.1 µM), without a hit: top-dose activity, negative = cell killing, most hits filed as cytotoxic. 55,000 compounds, 0.97% hits. AID 904;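 note: potency is the fitted concentration of half-maximal effect; 0% = DMSO only and -100% = full killing by 100 µM tamoxifen; nearly all actives have a fitted effect of over 50% in size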
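ATP-luminescence viability readout (ATPlite, 20 min RT) after 24 hr compound treatment at 39C of H1299-neo or H1299-p53A138V cells; titration up to 46 uM; normalized to DMSO and 100 uM tamoxifen; Hill-fit AC50.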
mTORC1 inh: mTORC1 pathway inhibition measured by phospho-rpS6 | Tsc2-/- p53-/- MEF, phospho-rpS6 immunofluorescence/PI, 24 h | Potency, µM (doses to about 38.3 µM), without a hit: at the top dose activity change, negative = inhibition, hits mostly inhibitors | 44,000 compounds, 0.78% hits | AID 493208;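 note: potency is the fitted concentration of half-maximal effect; plate controls were DMSO for no effect and rapamycin for full effect; nearly all actives have a fitted effect of over 50% in size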
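Compounds act on Tsc2-/-, p53-/- fibroblasts carrying an empty vector for 24 h before fixation and dual staining for phospho-S6 and DNA (propidium iodide). Values are percentages of cells above a rapamycin-defined pS6/PI threshold.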
PMP22 txn prim: modulates PMP22 transcription in S16 Schwann cells. S16 Pmp22-F2sN Schwann cells, FLuc/NLuc coincidence luminescence, 24 h. Potency, µM (doses to about 57.5 µM), for inactives: at the top dose activity change, negative = inhibition, usual class: inhibitors. 43,000 compounds, 2% hits; active = clear falling dose curves in both reporters; inconclusive = both reporters move, but less clearly or upward; inactive = either reporter flat; the % is the NLuc reporter signal; note: potency is the fitted concentration of half-maximal effect; % is set by controls: 0 for no effect and ±100 for the full control effect
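Transcriptional readout in edited S16(c9) cells: two luciferases reported from the Pmp22 locus, measured in turn after 24 h compound incubation.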
S16 viability: S16 Schwann cell cytotoxicity. S16 Pmp22-F2sN Schwann cells viability, CellTiter-Glo, 24 h. AID 1508642. 43,000 compounds, 0.48% hits. Potency, µM (highest dose often 57.5 µM), for inactives: at the highest dose activity change, negative = cytotoxicity, hits mostly cytotoxic; note: potency is the fitted concentration of half-maximal effect; % is set by controls: 0 for no effect and ±100 for the full control effect; nearly all actives have a fitted effect of over 65% in size
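Luminescence from CellTiter-Glo, read by CCD camera after a 15 min room-temperature incubation, served as the viability signal. Reporter Schwann cells (S16 Pmp22-F2sN) had been treated with pin-transferred compounds for 24 h at 37C.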
NLuc saturating: counter-screen for PMP22 expression modulators: NanoLuc inhibition, saturating substrate; shares compounds with PMP22 txn prim; Secreted NLuc enzyme (filtered S16 cell medium), Nano-Glo luminescence; Potency, µM (titrated, usually from 57.5 µM), for the others: top-dose activity change, negative = inhibition, usual class: inhibitors; 690 compounds, 4% hits; AID 1508638; note: potency is the fitted concentration of half-maximal effect; % is set by controls: 0 for no effect and ±100 for the full control effect
NLuc Km counter: NanoLuc inhibition at Km substrate, PMP22 artifact check; 690 compounds, 5% hits; AID 1508639; secreted NLuc enzyme, coelenterazine luminescence, Km conditions; Potency, µM (series often up to 57.5 µM), for the others: at the highest dose activity change, negative = inhibition, usual class: inhibitors; shares compounds with PMP22 txn prim; note: potency is the fitted concentration of half-maximal effect; % is set by controls: 0 for no effect and ±100 for the full control effect
FLuc counter: firefly luciferase enzyme inhibition artifact for PMP22 screen; shares compounds with PMP22 txn prim; purified P. pyralis FLuc, luminescence, 10 min; Potency, µM (series often up to 57.5 µM), inactives show at the highest dose activity, negative = inhibition, hits mostly inhibitors; 690 tested, under 10 active; AID 1508640; note: % of control where 0% means no effect
Target sequence (P08659 whole entry, looked up): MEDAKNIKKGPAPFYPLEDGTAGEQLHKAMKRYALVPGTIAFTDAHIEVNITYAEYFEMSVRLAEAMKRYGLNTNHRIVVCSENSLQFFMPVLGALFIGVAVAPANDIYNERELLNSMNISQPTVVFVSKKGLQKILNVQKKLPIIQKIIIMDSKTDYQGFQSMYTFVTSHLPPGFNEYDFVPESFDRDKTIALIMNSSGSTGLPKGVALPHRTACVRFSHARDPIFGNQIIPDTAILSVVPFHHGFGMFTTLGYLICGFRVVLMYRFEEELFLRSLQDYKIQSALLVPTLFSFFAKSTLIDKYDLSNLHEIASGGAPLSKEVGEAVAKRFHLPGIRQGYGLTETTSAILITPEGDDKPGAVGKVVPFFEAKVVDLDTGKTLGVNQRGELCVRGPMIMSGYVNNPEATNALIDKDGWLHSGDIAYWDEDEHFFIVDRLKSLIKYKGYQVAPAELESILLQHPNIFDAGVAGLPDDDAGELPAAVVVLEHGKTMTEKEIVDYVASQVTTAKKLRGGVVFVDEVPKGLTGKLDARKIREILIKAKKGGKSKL
S16 viab conf: confirmation of cytotoxicity in S16 Pmp22-F2sN Schwann cells (luciferase reporters placed in the Pmp22 gene); 690 compounds, 7% hits; AID 1508641; S16 Schwann cells viability, CellTiter-Glo ATP luminescence, 24 h; Potency, µM (highest dose often 57.5 µM), inactives show top-dose activity change, negative = viability loss, hits mostly cytotoxic; shares compounds with PMP22 txn prim; note: potency is the fitted concentration of half-maximal effect; % is set by controls: 0 for no effect and ±100 for the full control effect
PMP22 txn conf: confirmation of modulators of PMP22 gene transcription in S16 cells | shares compounds with PMP22 txn prim | S16 Schwann cells Pmp22-F2sN, dual luciferase, 24 h | 690 compounds, 22% hits | Potency, µM (titrated, usually from 57.5 µM), without a hit: at the top dose activity change, negative = inhibition, most hits filed as inhibitors; active = clear falling dose curves in both reporters; inconclusive = both reporters move, but less clearly or upward; inactive = either reporter flat; the % is the FLuc reporter signal; note: potency is the fitted concentration of half-maximal effect
Starred values were filed as active, the others as inactive; ? = inconclusive; · = no result given. An excerpt weighted towards active compounds, which were near 3.2% of everything screened. Unless noted, calls come from the whole dose curve; as a rule, active = well fitted curve in the direction sought with a large enough effect; inconclusive = small, poorly fitted or top-dose-only effect, or another doubt; inactive = no such curve, though single readings can be large; an effect the other way counts as inactive or inconclusive.

SMILES	p53null 32C tox	p53null 39C kill	mTORC1 inh	PMP22 txn prim	S16 viability	NLuc saturating	NLuc Km counter	FLuc counter	S16 viab conf	PMP22 txn conf
CCOC(=O)c1cnc2c(ccc3ccccc32)c1Nc1ccc(N(C)C)cc1	11%	-10%	?	?	-15%	·	·	·	·	·
Cc1ccc(-n2c(/C=C\c3ccc(F)c(F)c3)nc3ccccc3c2=O)c(C)c1	4%	26%	6%	8.9µM*	?	-3%	-3%	2%	-6%	?
COc1ccc2c(c1)c(=O)c(C(=O)c1ccc(Cl)cc1)cn2CC(=O)Nc1ccc2c(c1)OCCO2	-1%	?	1%	?	-11%	·	·	·	·	·
Cc1oc(-c2ccc(Cl)cc2)nc1CN1CCC(C(=O)NCCCN2CCN(c3cccc(Cl)c3)CC2)CC1	-5%	25µM*	?	13µM*	?	?	?	-9%	17µM*	10µM*
Cc1ccc(Cl)cc1Nc1nn2c(=O)c3ccc(C(=O)NCc4cccs4)cc3nc2s1	?	29%	-1%	8.4µM*	25µM*	-8%	-3%	0%	27µM*	?
CCOc1ccc(NC(=O)CSc2oc(-c3ccccc3)nc2S(=O)(=O)c2ccc(Cl)cc2)cc1	?	10µM*	?	10µM*	6%	?	?	3%	?	19µM*
COc1cc(OC)c(NS(=O)(=O)c2cc(-c3cnc(C4CC4)o3)ccc2C)cc1Cl	26%	62%	0%	?	?	·	·	·	·	·
Cc1ccc(C(=O)Nc2ccccc2)cc1S(=O)(=O)N1CCCC1	?	22%	-4%	-29%	16%	·	·	·	·	·
CCCCOc1ccc(CN2C(=O)C(=O)c3cc(C)ccc32)cc1OC	28%	20µM*	?	8.8µM*	?	-16%	-1%	-2%	-7%	?
CCCCOc1ccc(C(=O)NCCc2csc(-c3ccc(OC)cc3)n2)cc1	48%	13%	-21%	-76%	-13%	·	·	·	·	·
